As usually defined, the AC50 is the concentration giving half of the maximal activity seen.

Read-out in experiment [1]: E-selectin (Homo sapiens) (UniProt P16581)
Briefly: BSK_IMphg_ESelectin: BioMAP Diversity Plus: IMphg Assay for Eselectin Biomarker Activity (AID 2284291). The settings on record: primary human endothelial cells with macrophages. The procedure, abridged:
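Analysed against DMSO baseline in the positive fitting direction, this endpoint is an ELISA read of E-selectin. It comes from human venular endothelial cells co-cultured with macrophages, sampled 24 h post-dose.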

Read-out in experiment [2]: Interleukin-10 (IL10), IL10 (gene 3586)
Put plainly: BSK_IMphg_IL10: BioMAP Diversity Plus: IMphg Assay for Interleukin-10 (IL10) Biomarker Activity (AID 2284294). To be noted: primary human endothelial cells with macrophages. The procedure, abridged: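 IL-10 read by ELISA after 24 h chemical exposure of primary human venular endothelial cell/macrophage cocultures, with DMSO as baseline. Parallel SRB staining (560 nm) gauged overt cytotoxicity.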

Experiment [3] in a line: BSK_IMphg_SRB.Mphg: Macrophage Viability Assessment in the BioMAP Diversity Plus: IMphg Assay (AID 2284295). To be noted: primary human endothelial cells with macrophages. The procedure, abridged:
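Cytotoxicity read-out: parallel cultures fixed with 10% TCA, stained with 0.1% sulforhodamine B, read at 560 nm. System combines venular endothelium and macrophages; sampled 24 h post-dosing, fitted positively relative to DMSO control.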

Read-out in experiment [4]: Thrombomodulin, THBD (gene 7056)
Briefly: BSK_LPS_Thrombomodulin: BioMAP Diversity Plus: LPS Assay for Thrombomodulin Biomarker Activity (AID 2284296). To be noted: primary human HUVEC with PBMC. The method, boiled down: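 Thrombomodulin on the surface of LPS-activated endothelial/PBMC co-cultures was quantified by ELISA at 24 hours post-dosing, with DMSO as baseline. Parallel SRB total-protein staining flagged overt cytotoxicity.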

The nature of experiment [5]: IUF_NPC2c_oligodendrocyte_migration_120hr: Leibniz Research Institute for Environmental Medicine (IUF) 120-hour Neural Progenitor Cell Migration Assay for Oligodendrocyte Migration (NPC2c) (AID 2284297).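 Further: O4-positive oligodendrocyte migration distance divided by radial glia migration distance.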 The method, boiled down:
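hNPC spheres (GW 16-19 cortex), PDL/laminin, DMEM/F12 3:1 + 1% N2, 37C. Dosing day 0–5, half feed day 3, DMSO ≤0.1%. Fixed 120 h; O4 ICC + Hoechst, HCI. Readout: mean oligodendrocyte distance from sphere edge / radial glia distance.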

The nature of experiment [6]: IUF_NPC2a_radial_glia_migration_120hr: Leibniz Research Institute for Environmental Medicine (IUF) 120-hour Neural Progenitor Cell Migration Assay for Radial Glia Migration (NPC2a) (AID 2284298). The procedure, abridged: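 Hoechst-stained nuclei imaged at 120 h; algorithm maps sphere core by densest nuclei, sets migration edge at density threshold, gives radial glia migration distance (um) per well vs DMSO. hNPC spheres (0.3 mm), PDL/laminin, DMEM/F12 3:1 + 1% N2.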

Experiment [7] can be described thus: IUF_NPC2a_radial_glia_migration_72hr: Leibniz Research Institute for Environmental Medicine (IUF) 72-hour Neural Progenitor Cell Migration Assay for Radial Glia Migration (NPC2a) (AID 2284299). The method, boiled down: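 Spheres of human primary neural progenitors migrate on poly-D-lysine/laminin under compound exposure at 37C, 5% CO2. The 72 h radial glia migration distance comes from brightfield images, measured manually.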

The nature of experiment [8]: IUF_NPC2b_neuronal_migration_120hr: Leibniz Research Institute for Environmental Medicine (IUF) 120-hour Neural Progenitor Cell Migration Assay for Neuron Migration (NPC2b) (AID 2284300). The method, boiled down:
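hNPC spheres, PDL/laminin, DMEM:F12 3:1 + 1% N2, 37C/5% CO2; 7 concentrations + solvent control (DMSO ≤0.1%), 5 d exposure, half-feed day 3. Fix 120 h, TUBB3 ICC, HCI: mean neuron migration distance ÷ glia distance.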

The nature of experiment [9]: IUF_NPC3_neuronal_differentiation_120hr: Leibniz Research Institute for Environmental Medicine (IUF) 120-hour Neuronal Differentiation Assay (NPC3) (AID 2284301). The procedure, abridged: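 Value is percent TUBB3-positive neurons among Hoechst-stained nuclei in the migration area, scored by trained CNN after 120 h differentiation. Primary hNPC spheres on poly-D-lysine/laminin, N2 medium, continuous dosing from day 0, half-refeed day 3; DMSO reference.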

The nature of experiment [10]: IUF_NPC4_neurite_length_120hr: Leibniz Research Institute for Environmental Medicine (IUF) 120-hour Neuronal Morphology Assay for Neurite Length (NPC4) (AID 2284302). The procedure, abridged: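 Neurite length, the mean in um across TUBB3-stained neurons, is derived by skeletonization of high-content images after 120 h differentiation. Compound exposure, 7 concentrations plus solvent control, ran from plating of hNPC spheres on poly-D-lysine/laminin, with medium half-replaced on day 3.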

Experiment [11] can be described thus: IUF_NPC5_oligodendrocyte_differentiation_120hr: Leibniz Research Institute for Environmental Medicine (IUF) 120-hour Oligodendrocyte Differentiation Assay (NPC5) (AID 2284304; active means hit-call score of the fitted dose curve at least 0.9, where 1 is the maximum;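 further: primary human fetal neural progenitor spheres plated to migrate and differentiate; share of O4-positive cells among Hoechst nuclei found by CNN image analysis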). The procedure, abridged: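 hNPC spheres, fetal cortex GW 16-19; PDL/laminin, DMEM:F12 3:1 + 1% N2, 37C/5% CO2; 7 concentrations + solvent control, 5 d exposure, half-change day 3. Readout: %O4+ of Hoechst+ nuclei in migration area, CNN classification; DMSO baseline.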

Experiment [12] can be described thus: IUF_NPC4_neurite_area_120hr: Leibniz Research Institute for Environmental Medicine (IUF) 120-hour Neuronal Morphology Assay for Neurite Area (NPC4) (AID 2284305; active means hit-call score of the fitted dose curve at least 0.9, where 1 is the maximum). The method, boiled down:
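Neurite area (pixels, nuclei excluded) of TUBB3-positive neurons from hNPC spheres differentiating 5 days under continuous exposure at 37 C, 5% CO2. High-content imaging; loss of signal versus DMSO control across 7 concentrations.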

A short description of experiment [13]: IUF_NPC2-5_cytotoxicity_72hr: Cytotoxicity Assessment at 72 hours in the Leibniz Research Institute for Environmental Medicine (IUF) Neural Progenitor Cell Migration and Differentiation Assay for Cytotoxicity (NPC2-5) (AID 2284306; active means hit-call score of the fitted dose curve at least 0.9, where 1 is the maximum;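 further: LDH release into supernatant measured by resorufin fluorescence marking membrane damage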). The procedure, abridged: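 Membrane-integrity cytotoxicity at 72 h, read as LDH-driven resorufin fluorescence in supernatant. hNPC spheres from fetal cortex differentiate on coated plates in N2 medium, 37C, 5% CO2; seven serial compound concentrations plus solvent control (DMSO ≤0.1%).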

A short description of experiment [14]: IUF_NPC2-5_cytotoxicity_120hr: Cytotoxicity Assessment at 120 hours in the Leibniz Research Institute for Environmental Medicine (IUF) Neural Progenitor Cell Migration and Differentiation Assay (NPC2-5) (AID 2284307; active means hit-call score of the fitted dose curve at least 0.9, where 1 is the maximum;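 on AC50: LDH released into supernatant as membrane damage marker via resorufin fluorescence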). The procedure, abridged: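 hNPC spheres on PDL/laminin, N2 medium, 37C; 7 concs + solvent control, DMSO ≤0.1%; 5-day exposure, half medium changed day 3. LDH in supernatant at 120 h, resazurin→resorufin fluorescence, gain-of-signal.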

Experiment [15] can be described thus: IUF_NPC2-5_cell_number_120hr: Cell Number Assessment at 120 hours in the Leibniz Research Institute for Environmental Medicine (IUF) Neural Progenitor Cell Migration and Differentiation Assay (NPC2-5) (AID 2284308).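 Further: count of Hoechst-stained nuclei in migration zone around plated human neural progenitor spheres.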 The method, boiled down: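 Hoechst-stained nuclei within the migration area were counted by automated high content imaging after 120 h. Single hNPC spheres differentiated on poly-D-lysine/laminin in DMEM/F12 (3:1) with 1% N2, compound present throughout, DMSO ≤0.1%.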

Experiment [16] can be described thus: VALA_TUBHUV_Agonist_CellCount: Viability Assessment in the VALA Sciences human Umbilical Vein Endothelial Tubule Formation (TUBHUV) Agonism Assay (AID 2284309; active means hit-call score of the fitted dose curve at least 0.9, where 1 is the maximum). The procedure, abridged:
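Viability endpoint by fluorescent imaging of fixed nuclear/CD31-stained HUVEC–HDF co-cultures. Readout is cell count, fitted upward against 0.1% DMSO. Compound exposure was 72 h in 10 ng/ml VEGF, after 3-day co-culture priming.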

Experiment [17] is described as follows: VALA_TUBHUV_Antagonist_CellCount: Viability Assessment in the VALA Sciences human Umbilical Vein Endothelial Tubule Formation (TUBHUV) Antagonism Assay (AID 2284310; active means hit-call score of the fitted dose curve at least 0.9, where 1 is the maximum). The procedure, abridged:
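Read-out is imaged cell count after nuclear and CD31 staining, fitted against 0.1% DMSO vehicle. Compounds were added for 3 days, in 10 ng/ml VEGF assay medium, to HUVEC–HDF co-cultures pre-grown 3 days.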

Experiment [18] in a line: VALA_TUBIPS_Agonist_TubuleLength: VALA Sciences human iPS-derived Endothelial Tubule Formation (TUBIPS) Agonism Assay (AID 2284311; active means hit-call score of the fitted dose curve at least 0.9, where 1 is the maximum). The procedure, abridged:
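Agonist-mode readout is the gain in imaged tubule length versus DMSO baseline. It was measured by fluorescence high-content imaging 72 h after dosing human iPSC-derived endothelial cells.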

A short description of experiment [19]: IUF_NPC2-5_viability_120hr: Viability Assessment at 120 hours in the Leibniz Research Institute for Environmental Medicine (IUF) Neural Progenitor Cell Migration and Differentiation Assay (NPC2-5) (AID 2284312). The procedure, abridged:
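Alamar blue resorufin fluorescence read after 5 days of differentiation, with compound present from day 0 and replenished at day 3. Primary hNPC spheres on laminin-coated plates, 37C; seven concentrations plus solvent control, fitted against DMSO.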

Experiment [20] can be described thus: VALA_TUBIPS_Antagonist_TubuleLength: VALA Sciences human iPS-derived Endothelial Tubule Formation (TUBIPS) Antagonist Assay (AID 2284313; active means hit-call score of the fitted dose curve at least 0.9, where 1 is the maximum). The procedure, abridged:
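Tubule length was quantified by high-content imaging of CD31- and nuclear-stained cells, with 0.1% DMSO as neutral and 100 uM suramin as inhibition control. Compounds were applied for 3 days, in 10 ng/ml VEGF, to cultures pre-grown 3 days.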

Each structure is given as a SMILES string. Values joined by “and” are separate entries in the source; they are usually repeats but may differ in a detail not shown here. Equal entries are not always repeated. Inconclusive results are not listed. Where a structure was tested more than once in an assay, its records may differ in their call. Active and inactive are the calls of the source. How the source made its calls, unless noted: active means hit-call score of the fitted dose curve at least 0.9, where 1 is the maximum; inactive means score below 0.9.

E-selectin (Homo sapiens), sequence (P16581 whole entry, looked up): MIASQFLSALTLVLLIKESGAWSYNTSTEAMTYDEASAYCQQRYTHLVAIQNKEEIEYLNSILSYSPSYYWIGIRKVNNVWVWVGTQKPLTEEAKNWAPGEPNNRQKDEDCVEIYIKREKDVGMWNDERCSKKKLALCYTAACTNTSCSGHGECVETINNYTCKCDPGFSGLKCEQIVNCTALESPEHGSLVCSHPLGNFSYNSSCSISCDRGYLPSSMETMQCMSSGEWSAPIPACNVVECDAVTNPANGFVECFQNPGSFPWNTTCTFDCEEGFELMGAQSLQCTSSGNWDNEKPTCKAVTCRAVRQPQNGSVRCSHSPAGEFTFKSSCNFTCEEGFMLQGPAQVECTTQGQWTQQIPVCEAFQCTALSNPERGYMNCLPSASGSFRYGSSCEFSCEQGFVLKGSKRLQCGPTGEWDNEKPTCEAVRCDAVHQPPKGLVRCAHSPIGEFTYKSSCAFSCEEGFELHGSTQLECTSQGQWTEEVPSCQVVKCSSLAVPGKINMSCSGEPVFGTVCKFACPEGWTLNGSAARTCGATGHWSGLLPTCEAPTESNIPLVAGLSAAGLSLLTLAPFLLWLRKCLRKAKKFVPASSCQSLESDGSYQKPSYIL

Turning to `OCCC(F)(F)C(F)(F)C(F)(F)C(F)(F)F`, the outcome in experiment [1], in [2], in experiment [3] and in experiment [4] was inactive.
Turning to `FC(F)(F)C(F)(F)C(F)(F)C(F)(F)C(F)(F)C(F)(F)I`, the result in [1], in experiment [2], in experiment [3] and in [4] was inactive.
Turning to `Cn1cc[nH]c1=S`, the outcome in experiment [5], in experiment [6], in [7], in experiment [8], in experiment [9] and in experiment [10] was inactive. The result in experiment [11], in experiment [12], in experiment [13], in experiment [14], in experiment [15] and in experiment [16] was inactive. In addition, the molecule was called inactive in [17], in experiment [18] and in [19].
For `FC(F)(F)COC(OCC(F)(F)F)OCC(F)(F)F`, the outcome in experiment [1], in experiment [2], in experiment [3] and in [4] was inactive.
As to `OC(O)(C(F)C(O)(O)C(F)(F)F)C(F)(F)F`, the outcome in [1], in experiment [3] and in experiment [4] was inactive. The AC50 in [2] is 25 µM (active) and 22.2 µM (active).
With `FC(F)=C(F)C(F)(F)C(F)(F)C(F)(F)C(F)(F)C(F)(F)C(F)(F)F`, the result in experiment [1], in experiment [2], in experiment [3] and in [4] was inactive.
In the case of `NCC(F)(F)C(F)(F)C(F)(F)C(F)(F)F`, the outcome in experiment [1], in experiment [2], in [3] and in experiment [4] was inactive.
With `OCCNCCO`, the result in experiment [16] and in [17] was inactive.
For the molecule `CCCC(CCC)C(=O)O`, the call in experiment [5], in experiment [8], in experiment [12], in experiment [17], in [18] and in experiment [20] was inactive. Moreover, the half-maximal activity concentration (AC50) in [7] is 1330 µM (active); in experiment [9], 2200 µM (active); in experiment [10], 2180 µM (active); in [11], 999 µM (active); in experiment [14] it was 1400 µM (active); in experiment [15] it was 2210 µM (active). Also, the AC50 in experiment [19] was 1030 µM (active).
`O=C(Cl)C(F)(F)C(F)(F)C(F)(F)C(=O)Cl`: the result in [1], in [2], in experiment [3] and in experiment [4] was inactive.
Consider `Nc1ccn([C@@H]2O[C@H](CO)[C@@H](O)[C@@H]2O)c(=O)n1`, for which the molecule was classed as inactive in [5], in experiment [6], in experiment [7], in experiment [8], in experiment [10] and in experiment [12]. The call in experiment [19] was inactive. Also, the AC50 in experiment [9] was 0.0137 µM (active); in experiment [13] it was 0.237 µM (active); in [14] it was 0.0802 µM (active); in experiment [15], 0.743 µM (active).
In the case of `C[Si](C)(C)C(F)(F)C(F)(F)C(F)(F)F`, the result in experiment [1], in [2], in experiment [3] and in experiment [4] was inactive.
As to `O=S(=O)(O)CCC(F)(F)C(F)(F)C(F)(F)C(F)(F)C(F)(F)C(F)(F)F`, the result in [1], in [2], in experiment [3] and in experiment [4] was inactive. Also, in experiment [4], the half-maximal activity concentration (AC50) is 0.227 µM (active).
Turning to `FC(F)C(F)(F)COCC1CO1` (stereo not drawn), the outcome in experiment [1], in [2], in [3] and in experiment [4] was inactive.
For the molecule `CCN(CC)C(=S)SSC(=S)N(CC)CC`, in experiment [18], the result was inactive.

For the origin of these results see PubChem BioAssay (EPA / NIEHS).
